# Compound activity: PubChem BioAssay, National Center for Advancing Translational Sciences (NCATS)
# Shown are actives, neighbours in structure and some others; about 7.5% of the full set was active somewhere.
# ELG1 genotox: qHTS screen for small molecules that induce genotoxicity in human embryonic kidney (HEK293T) cells expressing luciferase-tagged ELG1; HEK293T ELG1-luciferase reporter, luminescence, 16 h; Potency, µM (series often up to 46 µM), most hits filed as activators; AID 504466, 2011; 330,000 tested, 1.3% active; also: nearly all actives have a fitted effect of over 60% in size
#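 Genotoxic stress is detected as increased luminescence from luciferase-tagged ELG1 in HEK293T cells, measured with ONE-Glo after a 16 hr treatment at 37 °C.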
# NPC1 promoter act: qHTS Assay for NPC1 Promoter Activators; Huh7 NPC1 promoter luciferase reporter, 24 h; Potency, µM (titrated, usually from 9.22 µM), usual class: activators; 320,000 tested, 2.4% active; AID 485313, 2010; also: nearly all actives have a fitted effect of over 60% in size
#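 Compounds in DMSO were transferred onto Huh7 NPC1-luciferase reporter cells pre-incubated 2 h; after 24 h at 37 °C, Amplite reagent was dispensed and luminescence recorded 10 min later.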
# Rab9 prom act: qHTS Assay for Rab9 Promoter Activators; Potency, µM (series often up to 9.22 µM), most hits filed as activators; Huh7 Rab9 promoter-luciferase reporter, luminescence, 24 h; AID 485297, 2010; 320,000 tested, 2.8% active; also: nearly all actives have a fitted effect of over 60% in size
#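 Luciferase signal after 10 min detection reagent at ambient indicates Rab9 promoter upregulation; stably transfected Huh7 cells were treated 24 h with compound in DMSO at 37 °C, 5% CO2.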
# SMN2 splice enh: qHTS Assay for Enhancers of SMN2 Splice Variant Expression; HEK293 SMN2-luciferase splicing reporter, luminescence, 30-36 h; Potency, µM (series often up to 46.1 µM), hits mostly activators; 210,000 tested, 2.8% active; also: nearly all actives have a fitted effect of over 55% in size
#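 HEK293 cells carry an SMN2 […]–luciferase reporter in which exon 7 inclusion puts luciferase in frame. Cells were plated 10-12 h before compound addition, then incubated 30-36 h at 37C. ONE-Glo luminescence was read; sodium butyrate at 4.5 mM final served as control.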
# KinaseGlo FLuc: Counterscreen for Luciferase (Kinase-Glo TM) Inhibition; Kinase-Glo luciferase, ATP luminescence, 8 min; 200,000 tested, 0.28% active; Potency, µM (doses to about 38.3 µM), most hits filed as inhibitors; AID 1379, 2008; also: nearly all actives have a fitted effect of over 60% in size
#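 Kinase-Glo luciferase light output from ATP and luciferin was measured with 10 uM ATP, within the enzyme's linear range. Buffer: 50 mM imidazole pH 7.2, 50 mM KCl, 7 mM MgCl2, 0.01% Tween 20, 0.05% BSA; luminescence read after 8 min at ambient temperature.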
# FLuc counter: qHTS profiling assay for firefly luciferase inhibitor/activator using purifed enzyme and Km concentrations of substrates (counterscreen for miR-21 project); Luciferin 4-monooxygenase (Photinus pyralis), P08659; purified FLuc, Km substrates, luminescence inhibition; Potency, µM (top dose mostly 57.5 µM), hits mostly inhibitors; 360,000 tested, 6.9% active; also: nearly all actives have a fitted effect of over 55% in size
# Target sequence (P08659 whole entry, looked up): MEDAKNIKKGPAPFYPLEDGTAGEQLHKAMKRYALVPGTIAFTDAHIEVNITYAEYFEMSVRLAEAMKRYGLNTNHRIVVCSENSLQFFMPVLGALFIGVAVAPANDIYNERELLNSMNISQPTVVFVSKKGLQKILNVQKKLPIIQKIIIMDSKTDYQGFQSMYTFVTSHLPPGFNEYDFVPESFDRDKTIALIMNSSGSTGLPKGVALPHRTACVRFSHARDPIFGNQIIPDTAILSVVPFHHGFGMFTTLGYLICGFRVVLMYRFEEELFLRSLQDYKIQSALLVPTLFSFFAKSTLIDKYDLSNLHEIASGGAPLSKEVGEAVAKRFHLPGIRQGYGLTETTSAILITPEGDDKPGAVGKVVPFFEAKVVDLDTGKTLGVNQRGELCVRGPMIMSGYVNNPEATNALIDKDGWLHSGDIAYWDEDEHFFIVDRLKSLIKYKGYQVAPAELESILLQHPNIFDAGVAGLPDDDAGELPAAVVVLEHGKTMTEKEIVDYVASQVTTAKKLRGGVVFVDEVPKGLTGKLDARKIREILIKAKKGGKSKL
#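 Purified P. pyralis luciferase (10nM final) with 10uM D-luciferin and 10uM ATP (Km levels) in 50mM Tris acetate pH 7.5, 10mM Mg acetate, 0.01% Tween-20, 0.05% BSA; qHTS 6-point titration, ~60 µM downward; luminescence read.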
# A number is an active result; . = inactive; ? = inconclusive; / = no result given; [ ] = dose if it differs, or a comment. Calls follow the shape of the dose curve; as a rule, active = well fitted curve in the direction sought with a large enough effect; inconclusive = small, poorly fitted or top-dose-only effect, or another doubt; inactive = no such curve, though single readings can be large; an effect the other way counts as inactive or inconclusive.
SMILES,ELG1 genotox,NPC1 promoter act,Rab9 prom act,SMN2 splice enh,KinaseGlo FLuc,FLuc counter
CC(C)(C)c1ccc(C(=O)Nc2nnc3n2CCS3)cc1,/,/,/,/,/,6.01µM
O=C(CS(=O)(=O)c1ccccc1)N1CCc2ccccc21,?,4µM,2.5µM,14µM,.,15µM
COc1ccc2cc(C3OCCO3)c(Cl)nc2c1,?,2.51µM,2.51µM,/,.,12µM
CCC(C)NC(=O)CSc1c2c(nc3cc(Cl)ccc13)CCCC2 (stereo not drawn),/,/,/,.,/,.
CC1(C)CNc2cc([N+](=O)[O-])ccc2S1,?,?,?,.,.,27µM
Fc1ccccc1/C=N/n1cc(-c2ccccc2)[nH]c1=S,.,1.1µM,4µM,/,/,?
C=CCNC(=O)N1CCCC(C(=O)c2cccc(OC(C)C)c2)C1 (stereo not drawn),?,?,3.5µM,/,/,17µM
NC(N)=NS(=O)(=O)c1ccc(N/C=C\C(=O)c2ccncc2)cc1,.,.,.,/,.,.
COc1ccc(OCc2cc(C(=O)NC(C)Cc3cccnc3)no2)c(Cl)c1 (stereo not drawn),.,.,.,/,/,13.5µM
O=C(/C=C/c1ccco1)c1ccccc1O,?,.,.,/,.,11µM
CS(=O)(=O)N(CC(=O)N1CCCCCC1)c1cccc(F)c1,.,.,.,/,/,.
CC[C@@H](C)[C@H]1O[C@]2(CC[C@@H]1C)C[C@@H]1C[C@H](C/C=C(/C)[C@H](O[C@@H]3C[C@H](OC)[C@H](O[C@@H]4C[C@H](OC)[C@@H](O)[C@H](C)O4)[C@H](C)O3)[C@@H](C)/C=C\C=C3CO[C@@H]4[C@H](O)C(C)=C[C@@H](C(=O)O1)[C@]34O)O2 (tested in a mixture with another compound),/,/,/,/,.,/
O=C(Nc1cccc(-c2cn3ccccc3n2)c1)c1cnccn1,.,.,.,?,.,12µM
Cc1nn(-c2ccc(N3CCCC3)nn2)c(C)c1CCC(=O)NCc1ccc(F)cc1,/,/,/,/,/,.
COC(=O)c1ccc(CSc2nc3ccccc3s2)o1,16µM,?,?,?,.,17µM
CCCc1nn(C)c(C(=O)Nc2ccc(C)c(C)c2)c1Cl,?,?,3.16µM,6.31µM,.,10.7µM
Cc1oc(C(C)(C)C)cc1C(=O)Nc1ccc(C(=O)O)cc1,.,?,?,?,.,17µM
COc1ccc(/C=C2\Oc3cc(OCC(N)=O)ccc3C2=O)cc1OC,.,.,.,/,/,12µM
CC1(C)CC(=O)c2ccc(OCc3ccc([N+](=O)[O-])cc3)cc2O1,?,2.51µM,2.51µM,/,/,6.01µM
COc1cc(/C=N/NC(=Nc2ccc(C)cc2)c2nc3ccccc3s2)ccc1O,2.6µM,.,?,.,.,2.7µM
CC(=O)N1CCOc2cc(S(=O)(=O)Nc3c(C)cccc3C(C)C)c(Cl)cc21,/,.,.,/,/,.
COc1cccc(/C=C2\Oc3cc(OC(=O)N4CCOCC4)ccc3C2=O)c1,.,.,.,/,/,6µM
C=CCn1c(SCC(=O)c2ccccc2)nnc1-c1ccc2c(c1)OCO2,.,.,.,.,.,?
CCOC(=O)c1c(Nc2ccccc2)sc(/C=C2\C=Nc3ccccc32)c1O,.,.,.,.,.,.
O=C(CC(Nc1ccc(F)cc1)C(=O)O)c1ccccc1 (stereo not drawn),1µM,1.1µM,1.3µM,13µM,.,1.1µM
SMILES,ELG1 genotox,NPC1 promoter act,Rab9 prom act,SMN2 splice enh,KinaseGlo FLuc,FLuc counter
Cc1ccc(-c2cc(N)n[nH]2)cc1,.,.,.,?,.,?
COc1ccccc1/C=N/Nc1cc(C)nc(N2CCOCC2)n1,.,.,.,/,/,13.5µM
Cc1cc(C)cc(NC(=O)c2cc(Cl)sc2Cl)c1,.,.,.,.,.,?
O=C(Nc1sc2c(c1C(=O)O)CCCC2)c1ccc(F)cc1,.,.,?,/,/,15µM
CN(CCCN1CCOCC1)C(=O)c1cc(COc2ccc(F)cc2F)on1,.,.,.,/,/,.
COc1ccc(CNC(=O)COC(=O)CCCOc2ccc(Cl)cc2Cl)cc1OC,.,.,.,.,.,16.9µM
O=C(Nc1ccc2c(c1)CCC2)c1cc2ccccc2o1,1.6µM,1.3µM,1.3µM,13µM,.,1.3µM
Cc1ccc(CNC(=O)c2sc3nc(-c4ccccc4)cn3c2C)cc1,/,/,/,/,/,.
Cn1c(/N=C/c2ccccc2[N+](=O)[O-])nc2ccccc21,.,.,.,/,/,1.7µM
COCCNc1nc(C)nc2c1nc(-c1ccccc1)n2CCN(C)C,/,/,/,.,.,/
Cc1cc(C)n(CCOC(=O)c2sc3ccccc3c2Cl)n1,.,.,.,.,.,8.5µM
COc1cc(C(=O)Nc2ccc3nc(N4CCN(C)CC4)cc(C)c3c2)cc(OC)c1OC,.,.,.,/,/,23.9µM
CCOc1ccc(N2CC(C(=O)Nc3nnc(CC)s3)CC2=O)cc1 (stereo not drawn),.,.,.,/,/,.
COc1ccc(NC(=O)CSc2nnc(-c3cccs3)n2N)c(OC)c1,.,.,.,/,/,.
O=C(Nc1ccc(S(=O)(=O)Nc2ncccn2)cc1)c1nn(Cc2ccccc2)c(=O)c2ccccc12,.,.,.,/,/,.
O=C(CSc1nc2ccccc2[nH]1)Nc1ccc2c(c1)OCCO2,.,.,?,.,.,8.5µM
Cc1ccc(NC(=O)c2ccc(-n3c(C)nnc3C)cc2)cc1F,/,/,/,/,/,.
Cc1oc2ncn(CC(C)C)c(=O)c2c1C(=O)N1CCN(c2cccc(C(F)(F)F)c2)CC1,/,/,/,/,/,.
CC(=O)c1cccc(NC(=O)c2cc3nc(C)cc(C)n3n2)c1,8.2µM,?,2µM,13µM,.,7.6µM
CCOC(=O)c1cc(-c2ccc(C)cc2)nn1Cc1ccccc1,/,/,/,?,/,7.57µM
CC(C)COc1ccc(-c2nnn(CC(=O)N3CCCC3)n2)cc1,?,.,.,.,.,12µM
CCC(=O)OC1C2CC3=C4CC(=O)OC(c5ccoc5)[C@]4(C)CCC3[C@@](C)(C2=O)C(CC(=O)OC)C1(C)C (stereo partly drawn),/,/,/,.,.,/
O=C1NC(c2ccc(Br)cc2)=N/C1=C/c1ccco1,?,3.5µM,2.5µM,7.1µM,.,0.6µM
Cc1ccc(Cl)cc1NC(=O)C1CCN(C(=O)c2cnn(-c3ccccc3)c2-n2cccc2)CC1,/,/,/,.,/,.
O=C(N/N=C/c1ccc2c(c1)OCO2)c1cccc(NC(=O)c2ccccc2Cl)c1,?,.,.,/,/,2.7µM
O=C(COC(=O)c1cccc(S(=O)(=O)NCc2ccccc2)c1)NC1CC1,.,/,/,/,/,/
CC(C)Oc1ccc(CNC(=O)c2cnc3sc(N4CCCCC4)nn3c2=O)cc1,/,/,/,/,/,.
Cc1ccc(NC(=O)CSc2ccc(-c3ccccn3)nn2)cc1,?,.,.,.,.,.
Cn1nc(-c2ccccc2F)c2cc(C(=O)N3CCN(c4ccccc4F)CC3)sc21,/,/,/,.,/,.
Oc1ccc(NCc2ccccc2OCc2ccc(Cl)cc2)cc1,/,/,/,22.4µM,/,21.3µM
